Binding signal data for 1 sequence are collected here from paper PMC7862700, “An all-to-all approach to the identification of sequence-specific readers for epigenetic DNA modifications on cytosine”.

What all share (assay): DAPPL (digital affinity profiling via proximity ligation, sequencing); 10 mM Tris-HCl pH 7.5, 50 mM NaCl, 1 mM DTT, 4% glycerol, room temperature, 30 min; GST-TFs on glutathione beads, 16-mer random dsDNA library, 0.1% formaldehyde crosslink after washing; high values mean tight binding
One experiment concerns the target T1, FLI1 (Homo sapiens, UniProt Q01543 1-452).
T1 sequence: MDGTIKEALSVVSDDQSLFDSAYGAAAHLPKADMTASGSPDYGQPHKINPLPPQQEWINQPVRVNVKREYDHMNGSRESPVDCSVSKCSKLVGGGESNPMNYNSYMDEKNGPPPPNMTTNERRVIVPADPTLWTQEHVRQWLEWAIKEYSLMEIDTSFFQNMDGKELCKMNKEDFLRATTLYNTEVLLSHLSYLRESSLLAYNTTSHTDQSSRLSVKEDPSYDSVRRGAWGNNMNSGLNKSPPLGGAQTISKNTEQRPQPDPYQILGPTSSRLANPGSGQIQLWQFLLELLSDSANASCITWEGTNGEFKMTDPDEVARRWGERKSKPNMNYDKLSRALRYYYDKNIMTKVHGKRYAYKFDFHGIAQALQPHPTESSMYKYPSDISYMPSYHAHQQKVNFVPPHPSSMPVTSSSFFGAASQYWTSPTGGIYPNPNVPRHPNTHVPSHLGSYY
The following applies: protein: recombinant; tags: N-terminal GST; dsDNA, one strand shown. An outline of the steps:
(§1)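 Sequencing on an Illumina NextSeq500 followed washing, crosslinking with 0.1% formaldehyde, proximity ligation (BsaI/T4 ligase, 1 h, 37 °C) and PCR amplification of pools that had been incubated for 30 min at room temperature with 200 nmole of a random double-stranded 16-mer DNA library in Tris/NaCl/DTT/glycerol buffer. Each pool held DNA-barcoded human transcription factors, expressed in yeast as GST fusions and captured on glutathione beads, plus a tag-only sample. Binding signal is a hexamer's read frequency for a factor divided by its frequency in the tag-only sample.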

The next experiment has as its target T2, ELK1 (Homo sapiens, UniProt P19419 1-428).
T2 sequence: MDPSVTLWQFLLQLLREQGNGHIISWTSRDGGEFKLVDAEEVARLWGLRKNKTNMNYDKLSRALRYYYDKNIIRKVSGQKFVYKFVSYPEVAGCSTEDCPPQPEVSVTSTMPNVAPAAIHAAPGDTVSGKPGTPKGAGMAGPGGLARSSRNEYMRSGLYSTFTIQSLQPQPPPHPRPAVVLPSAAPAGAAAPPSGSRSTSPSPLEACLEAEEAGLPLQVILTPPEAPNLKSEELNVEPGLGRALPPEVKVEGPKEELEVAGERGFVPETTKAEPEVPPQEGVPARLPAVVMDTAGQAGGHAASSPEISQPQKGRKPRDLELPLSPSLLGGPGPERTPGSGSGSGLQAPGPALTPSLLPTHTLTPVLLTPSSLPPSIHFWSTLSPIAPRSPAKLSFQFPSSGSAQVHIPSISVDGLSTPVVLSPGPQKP
The following applies: protein: recombinant; tags: N-terminal GST; dsDNA, one strand shown. An outline of the steps: as §1

A further experiment addresses T3, GABPA (Homo sapiens, UniProt Q06546 1-454).
T3 sequence: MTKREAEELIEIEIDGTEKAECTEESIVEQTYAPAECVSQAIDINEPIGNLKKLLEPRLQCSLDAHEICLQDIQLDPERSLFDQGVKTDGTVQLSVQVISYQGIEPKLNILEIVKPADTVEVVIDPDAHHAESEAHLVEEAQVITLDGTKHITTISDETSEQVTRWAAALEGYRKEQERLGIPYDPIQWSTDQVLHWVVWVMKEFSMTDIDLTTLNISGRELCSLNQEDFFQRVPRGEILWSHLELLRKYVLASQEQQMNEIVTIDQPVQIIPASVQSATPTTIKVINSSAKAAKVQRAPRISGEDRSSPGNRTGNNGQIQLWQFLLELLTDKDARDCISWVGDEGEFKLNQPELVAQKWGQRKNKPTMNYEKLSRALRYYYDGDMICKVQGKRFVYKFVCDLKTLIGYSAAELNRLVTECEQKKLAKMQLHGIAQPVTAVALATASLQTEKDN
The following applies: protein: recombinant; tags: N-terminal GST; dsDNA, one strand shown. An outline of the steps: as §1

The next experiment has as its target T4, ERG (Homo sapiens, UniProt P11308 1-479).
T4 sequence: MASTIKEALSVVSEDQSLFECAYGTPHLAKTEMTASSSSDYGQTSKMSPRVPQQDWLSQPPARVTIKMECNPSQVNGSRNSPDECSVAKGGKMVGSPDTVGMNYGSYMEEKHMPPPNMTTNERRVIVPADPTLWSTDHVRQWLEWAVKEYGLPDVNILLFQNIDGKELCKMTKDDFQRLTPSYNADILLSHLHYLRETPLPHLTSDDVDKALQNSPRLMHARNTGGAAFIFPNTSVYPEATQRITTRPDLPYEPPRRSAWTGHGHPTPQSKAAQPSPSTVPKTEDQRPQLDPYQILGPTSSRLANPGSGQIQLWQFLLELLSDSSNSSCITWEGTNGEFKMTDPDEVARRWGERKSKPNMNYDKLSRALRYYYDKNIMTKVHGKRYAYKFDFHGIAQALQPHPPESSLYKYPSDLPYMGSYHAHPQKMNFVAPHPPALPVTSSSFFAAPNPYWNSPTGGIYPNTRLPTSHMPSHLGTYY
Conditions: protein: recombinant; tags: N-terminal GST; dsDNA, one strand shown. An outline of the steps:
as §1

In the next experiment the target is ELF1 (Homo sapiens, UniProt P32519 1-619). The following applies: protein: recombinant; tags: N-terminal GST; dsDNA, one strand shown. An outline of the steps:
as §1

The next experiment deals with T5, EHF (Homo sapiens, UniProt Q9NZC4 1-300).
T5 sequence: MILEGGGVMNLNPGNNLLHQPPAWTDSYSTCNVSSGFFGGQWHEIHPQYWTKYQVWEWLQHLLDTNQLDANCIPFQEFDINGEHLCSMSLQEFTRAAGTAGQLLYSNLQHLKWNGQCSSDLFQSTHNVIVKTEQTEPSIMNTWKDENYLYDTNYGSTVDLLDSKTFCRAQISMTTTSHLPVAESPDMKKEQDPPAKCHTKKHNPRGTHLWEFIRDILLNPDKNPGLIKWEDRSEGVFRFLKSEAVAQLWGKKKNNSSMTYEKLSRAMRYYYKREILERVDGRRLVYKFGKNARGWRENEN
The following applies: protein: recombinant; tags: N-terminal GST; dsDNA, one strand shown. An outline of the steps:
as §1

For the next experiment, the target named is SPI1 (Homo sapiens, UniProt P17947 1-270). The following applies: protein: recombinant; tags: N-terminal GST; dsDNA, one strand shown. An outline of the steps:
as §1

A further experiment has as its target SPIB (Homo sapiens, UniProt Q01892 1-262). Conditions: protein: recombinant; tags: N-terminal GST; dsDNA, one strand shown. An outline of the steps: as §1
A further experiment concerns the target T6, ELK3 (Homo sapiens, UniProt P41970 1-407).
T6 sequence: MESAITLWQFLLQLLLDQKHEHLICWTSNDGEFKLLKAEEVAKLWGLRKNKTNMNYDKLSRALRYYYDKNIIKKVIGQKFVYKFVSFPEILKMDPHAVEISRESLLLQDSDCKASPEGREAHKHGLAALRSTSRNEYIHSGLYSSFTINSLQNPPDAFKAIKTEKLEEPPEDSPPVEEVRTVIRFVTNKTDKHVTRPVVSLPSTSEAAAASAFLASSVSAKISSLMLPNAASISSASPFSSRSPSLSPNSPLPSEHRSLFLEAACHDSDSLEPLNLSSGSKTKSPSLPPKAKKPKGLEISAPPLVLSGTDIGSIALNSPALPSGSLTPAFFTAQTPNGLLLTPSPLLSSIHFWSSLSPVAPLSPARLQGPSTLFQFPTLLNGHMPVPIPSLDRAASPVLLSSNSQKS
The following applies: protein: recombinant; tags: N-terminal GST; dsDNA, one strand shown. An outline of the steps:
as §1

The next experiment deals with T7, FEV (Homo sapiens, UniProt Q99581 1-238).
T7 sequence: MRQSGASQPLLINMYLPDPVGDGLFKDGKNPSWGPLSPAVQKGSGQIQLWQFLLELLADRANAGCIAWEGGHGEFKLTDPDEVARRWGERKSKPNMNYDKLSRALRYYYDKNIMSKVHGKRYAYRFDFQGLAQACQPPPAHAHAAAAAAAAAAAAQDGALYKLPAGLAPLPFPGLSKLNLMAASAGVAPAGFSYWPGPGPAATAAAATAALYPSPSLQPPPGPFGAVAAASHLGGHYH
The following applies: protein: recombinant; tags: N-terminal GST; dsDNA, one strand shown. An outline of the steps:
as §1

Another experiment deals with ETV5 (Homo sapiens, UniProt P41161 1-510). The following applies: protein: recombinant; tags: N-terminal GST; dsDNA, one strand shown. An outline of the steps:
as §1

The next experiment has as its target HSF1 (Homo sapiens, UniProt Q00613 1-529). Conditions: protein: recombinant; tags: N-terminal GST; chain copies: 3; dsDNA, one strand shown. An outline of the steps: as §1
Another experiment concerns the target T8, SPIC (Homo sapiens, UniProt Q8N5J4 1-248).
T8 sequence: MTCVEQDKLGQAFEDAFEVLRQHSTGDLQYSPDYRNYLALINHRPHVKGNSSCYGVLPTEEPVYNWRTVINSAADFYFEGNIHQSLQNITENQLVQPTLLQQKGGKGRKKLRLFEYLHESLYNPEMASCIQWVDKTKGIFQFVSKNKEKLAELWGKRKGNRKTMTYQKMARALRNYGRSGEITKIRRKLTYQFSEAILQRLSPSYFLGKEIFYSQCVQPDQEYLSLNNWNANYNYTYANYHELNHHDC
Conditions: protein: recombinant; tags: N-terminal GST; dsDNA, one strand shown. An outline of the steps:
as §1

For a further experiment, the target named is ELF4 (Homo sapiens, UniProt Q99607 1-663). The following applies: protein: recombinant; tags: N-terminal GST; dsDNA, one strand shown. An outline of the steps:
as §1

In another experiment the target is T9, ELK4 (Homo sapiens, UniProt P28324-2 1-405).
T9 sequence: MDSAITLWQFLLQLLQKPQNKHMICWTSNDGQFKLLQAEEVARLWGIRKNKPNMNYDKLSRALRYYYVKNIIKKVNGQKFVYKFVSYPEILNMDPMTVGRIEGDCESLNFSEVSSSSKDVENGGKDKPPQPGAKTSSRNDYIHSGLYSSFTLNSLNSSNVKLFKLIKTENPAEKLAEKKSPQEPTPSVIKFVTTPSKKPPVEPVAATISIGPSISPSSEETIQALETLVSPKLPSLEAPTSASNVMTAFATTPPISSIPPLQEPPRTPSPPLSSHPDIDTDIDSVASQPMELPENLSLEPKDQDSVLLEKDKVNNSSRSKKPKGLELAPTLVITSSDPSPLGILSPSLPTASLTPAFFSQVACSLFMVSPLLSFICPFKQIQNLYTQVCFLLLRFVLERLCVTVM
Conditions: protein: recombinant; tags: N-terminal GST; dsDNA, one strand shown. An outline of the steps: as §1

A further experiment deals with T10, ETV2 (Homo sapiens, UniProt O00321 1-342).
T10 sequence: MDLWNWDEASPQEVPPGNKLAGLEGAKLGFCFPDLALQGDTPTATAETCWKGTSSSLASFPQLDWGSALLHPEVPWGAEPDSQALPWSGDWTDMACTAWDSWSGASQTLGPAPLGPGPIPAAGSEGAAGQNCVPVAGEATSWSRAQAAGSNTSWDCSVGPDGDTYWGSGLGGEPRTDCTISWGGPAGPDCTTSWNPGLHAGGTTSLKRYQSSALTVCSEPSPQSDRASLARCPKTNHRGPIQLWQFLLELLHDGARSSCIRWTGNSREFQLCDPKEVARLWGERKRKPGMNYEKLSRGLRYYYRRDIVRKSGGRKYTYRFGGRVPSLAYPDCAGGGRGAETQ
The following applies: protein: recombinant; tags: N-terminal GST; dsDNA, one strand shown. An outline of the steps: as §1

The target of a further experiment is T11, ELF3 (Homo sapiens, UniProt P78545 1-371).
T11 sequence: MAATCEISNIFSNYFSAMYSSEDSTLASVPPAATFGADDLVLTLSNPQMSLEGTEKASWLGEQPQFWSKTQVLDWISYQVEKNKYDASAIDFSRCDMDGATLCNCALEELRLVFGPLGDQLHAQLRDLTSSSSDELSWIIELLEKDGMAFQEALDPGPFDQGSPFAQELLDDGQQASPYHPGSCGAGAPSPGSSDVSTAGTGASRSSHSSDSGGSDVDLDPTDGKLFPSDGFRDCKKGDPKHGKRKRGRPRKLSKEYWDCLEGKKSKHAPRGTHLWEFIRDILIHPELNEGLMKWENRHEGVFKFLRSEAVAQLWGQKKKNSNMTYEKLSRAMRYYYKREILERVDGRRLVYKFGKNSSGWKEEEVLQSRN
Conditions: protein: recombinant; tags: N-terminal GST; dsDNA, one strand shown. An outline of the steps: as §1

The target of another experiment is ETV1 (Homo sapiens, UniProt P50549 1-477). The following applies: protein: recombinant; tags: N-terminal GST; dsDNA, one strand shown. An outline of the steps:
as §1

Sequence of ETV1 (P50549 whole entry): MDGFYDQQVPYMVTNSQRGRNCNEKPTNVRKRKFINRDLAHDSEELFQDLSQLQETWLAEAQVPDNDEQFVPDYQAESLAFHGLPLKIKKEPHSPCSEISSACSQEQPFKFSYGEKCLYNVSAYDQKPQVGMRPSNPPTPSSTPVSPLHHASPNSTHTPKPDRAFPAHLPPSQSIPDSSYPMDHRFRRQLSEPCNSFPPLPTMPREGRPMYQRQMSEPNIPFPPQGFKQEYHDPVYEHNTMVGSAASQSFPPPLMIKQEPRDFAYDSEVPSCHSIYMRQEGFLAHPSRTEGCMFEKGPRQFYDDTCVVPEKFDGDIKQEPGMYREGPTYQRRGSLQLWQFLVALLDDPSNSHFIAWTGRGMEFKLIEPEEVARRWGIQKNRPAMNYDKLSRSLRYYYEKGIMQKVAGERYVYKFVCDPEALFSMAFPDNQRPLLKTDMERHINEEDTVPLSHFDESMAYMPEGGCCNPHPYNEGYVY
Sequence of ETV5 (P41161 whole entry): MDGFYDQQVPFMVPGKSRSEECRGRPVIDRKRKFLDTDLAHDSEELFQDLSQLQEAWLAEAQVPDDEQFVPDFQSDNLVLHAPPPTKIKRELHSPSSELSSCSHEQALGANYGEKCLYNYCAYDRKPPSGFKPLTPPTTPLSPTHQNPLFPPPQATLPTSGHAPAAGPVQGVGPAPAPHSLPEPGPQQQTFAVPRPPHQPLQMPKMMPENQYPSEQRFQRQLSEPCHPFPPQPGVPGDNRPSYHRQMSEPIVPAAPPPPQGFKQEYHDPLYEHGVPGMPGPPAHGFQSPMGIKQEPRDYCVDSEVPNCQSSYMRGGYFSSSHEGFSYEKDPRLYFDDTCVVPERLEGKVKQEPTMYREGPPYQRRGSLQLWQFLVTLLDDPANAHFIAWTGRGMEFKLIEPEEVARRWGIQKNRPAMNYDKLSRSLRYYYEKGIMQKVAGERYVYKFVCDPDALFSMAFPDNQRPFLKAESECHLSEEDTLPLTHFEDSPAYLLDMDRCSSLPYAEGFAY
Sequence of HSF1 (Q00613 whole entry): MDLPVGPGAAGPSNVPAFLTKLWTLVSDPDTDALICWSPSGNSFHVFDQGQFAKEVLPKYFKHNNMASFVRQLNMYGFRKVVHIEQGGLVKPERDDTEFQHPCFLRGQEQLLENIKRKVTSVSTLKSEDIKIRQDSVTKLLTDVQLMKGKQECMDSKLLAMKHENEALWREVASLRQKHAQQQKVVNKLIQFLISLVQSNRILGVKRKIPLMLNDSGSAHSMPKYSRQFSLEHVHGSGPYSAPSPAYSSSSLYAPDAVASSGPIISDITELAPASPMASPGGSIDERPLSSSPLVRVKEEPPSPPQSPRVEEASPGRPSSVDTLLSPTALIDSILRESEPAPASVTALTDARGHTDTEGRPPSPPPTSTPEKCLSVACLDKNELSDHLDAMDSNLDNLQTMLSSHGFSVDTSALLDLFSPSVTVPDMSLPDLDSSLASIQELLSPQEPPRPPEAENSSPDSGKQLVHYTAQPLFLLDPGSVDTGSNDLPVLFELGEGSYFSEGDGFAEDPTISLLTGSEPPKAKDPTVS
Sequence of ELF1 (P32519 whole entry): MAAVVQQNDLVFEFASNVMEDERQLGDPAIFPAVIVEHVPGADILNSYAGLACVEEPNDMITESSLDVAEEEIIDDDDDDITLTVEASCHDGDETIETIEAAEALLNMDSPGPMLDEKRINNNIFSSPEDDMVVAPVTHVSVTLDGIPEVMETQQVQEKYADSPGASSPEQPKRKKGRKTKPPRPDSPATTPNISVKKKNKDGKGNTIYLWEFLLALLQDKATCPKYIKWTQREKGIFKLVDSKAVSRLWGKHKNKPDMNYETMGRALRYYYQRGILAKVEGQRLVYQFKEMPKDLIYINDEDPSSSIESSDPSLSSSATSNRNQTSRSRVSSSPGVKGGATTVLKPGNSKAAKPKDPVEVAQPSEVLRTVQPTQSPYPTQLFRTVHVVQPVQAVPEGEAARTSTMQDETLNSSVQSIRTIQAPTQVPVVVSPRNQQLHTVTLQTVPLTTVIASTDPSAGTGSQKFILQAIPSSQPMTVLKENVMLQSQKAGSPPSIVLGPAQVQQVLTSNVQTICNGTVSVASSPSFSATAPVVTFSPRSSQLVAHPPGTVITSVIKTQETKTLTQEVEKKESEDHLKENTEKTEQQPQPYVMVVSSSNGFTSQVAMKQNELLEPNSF
Sequence of ELF4 (Q99607 whole entry): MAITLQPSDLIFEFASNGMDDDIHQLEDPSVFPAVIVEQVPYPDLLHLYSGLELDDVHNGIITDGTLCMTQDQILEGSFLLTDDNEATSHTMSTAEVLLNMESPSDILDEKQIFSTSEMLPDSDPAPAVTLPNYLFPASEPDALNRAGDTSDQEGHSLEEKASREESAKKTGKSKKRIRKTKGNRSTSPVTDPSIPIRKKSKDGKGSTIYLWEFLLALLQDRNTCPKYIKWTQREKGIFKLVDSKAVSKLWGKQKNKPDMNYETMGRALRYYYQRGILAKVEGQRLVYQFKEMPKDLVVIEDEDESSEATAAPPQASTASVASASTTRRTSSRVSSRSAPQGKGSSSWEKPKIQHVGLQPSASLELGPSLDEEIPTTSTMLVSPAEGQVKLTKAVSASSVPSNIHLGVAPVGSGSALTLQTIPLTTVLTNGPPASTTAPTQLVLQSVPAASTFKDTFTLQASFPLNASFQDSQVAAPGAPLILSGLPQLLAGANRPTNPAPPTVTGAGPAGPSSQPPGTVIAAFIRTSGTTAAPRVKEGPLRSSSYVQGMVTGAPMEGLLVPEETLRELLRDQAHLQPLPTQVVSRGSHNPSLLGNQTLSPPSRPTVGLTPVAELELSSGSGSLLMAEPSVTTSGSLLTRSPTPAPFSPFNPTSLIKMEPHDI
Sequence of SPIB (Q01892 whole entry): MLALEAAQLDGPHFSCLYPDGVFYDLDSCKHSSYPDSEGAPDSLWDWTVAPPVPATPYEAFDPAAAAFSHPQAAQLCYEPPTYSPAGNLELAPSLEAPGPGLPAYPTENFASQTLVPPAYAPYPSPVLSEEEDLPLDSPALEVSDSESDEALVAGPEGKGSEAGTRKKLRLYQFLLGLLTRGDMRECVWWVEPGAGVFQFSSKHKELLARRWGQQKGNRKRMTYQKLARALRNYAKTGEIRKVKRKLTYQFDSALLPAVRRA

With GTTCAC, the binding signal in the experiment with FLI1 was 1.23 fold enrichment (6-mer frequency, TF over GST control); with ELK1 it was 1.23 fold enrichment (6-mer frequency, TF over GST control); in the experiment with GABPA, 1.32 fold enrichment (6-mer frequency, TF over GST control); with ERG, 1.21 fold enrichment (6-mer frequency, TF over GST control); in the experiment with ELF1 it was 1.16 fold enrichment (6-mer frequency, TF over GST control); with EHF, 1.13 fold enrichment (6-mer frequency, TF over GST control). For the same sequence, the binding signal with SPI1 is 1.18 fold enrichment (6-mer frequency, TF over GST control); in the experiment with SPIB it was 1.19 fold enrichment (6-mer frequency, TF over GST control); with ELK3 it was 1.18 fold enrichment (6-mer frequency, TF over GST control); with FEV it was 1.3 fold enrichment (6-mer frequency, TF over GST control); with ETV5 it was 1.2 fold enrichment (6-mer frequency, TF over GST control); with HSF1 it was 1.06 fold enrichment (6-mer frequency, TF over GST control). Also, the binding signal in the experiment with SPIC is 1.09 fold enrichment (6-mer frequency, TF over GST control); in the experiment with ELF4, 1.25 fold enrichment (6-mer frequency, TF over GST control); in the experiment with ELK4, 1.29 fold enrichment (6-mer frequency, TF over GST control); with ETV2 it was 1.22 fold enrichment (6-mer frequency, TF over GST control); in the experiment with ELF3, 1.12 fold enrichment (6-mer frequency, TF over GST control); in the experiment with ETV1 it was 1.19 fold enrichment (6-mer frequency, TF over GST control).
